We go through 12 compounds from PubChem BioAssay (NCATS).

Inconclusive results are not listed. Calls of active or inactive are those of the source. Calls follow the shape of the dose curve; as a rule, active = well fitted inhibition curve with a large enough effect; inconclusive = small, poorly fitted or top-dose-only effect; inactive = flat fitted curve, though single readings scatter.

What all share (assay): qHTS profiling for inhibitors of Plasmodium falciparum proliferation (AID 504749); also: nearly all actives have a fitted effect of over 60% in size
Holding throughout (settings): P. falciparum in erythrocytes, SYBR Green DNA, 72 h; series mostly up to 28.7 µM
On the technique in general: Quantitative high-throughput screening tests each substance at several concentrations.

The test system of one assay is ATS95. An outline of the steps: (§1)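 Fluorescence of SYBR Green-bound parasite DNA, read at 485/535 nm, served as the growth measure. Infected erythrocytes were cultured with compound 72 h; artemisinin (0.29 uM) and DMSO wells defined the normalization range.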
For another assay, the system named is C2A. An outline of the steps: as §1
The test system of a further assay is CP217. A digest of the protocol: as §1
The next assay relates to CP237. An outline of the steps: as §1
Another assay concerns CP238. A digest of the protocol:
as §1

The next assay relates to CP250. A digest of the protocol:
as §1

The next assay concerns CP252. An outline of the steps: as §1
For a further assay, the system named is CP256. A digest of the protocol: as §1
The next assay concerns CP262. An outline of the steps: as §1
The subject of the next assay is CP265. An outline of the steps:
as §1

Another assay deals with CP266. A digest of the protocol:
as §1

A further assay has as its system CP268. A digest of the protocol: as §1
The subject of a further assay is CP269. An outline of the steps:
as §1

In a further assay the test system is CP325. An outline of the steps: as §1
In a further assay the test system is CP329. A digest of the protocol:
as §1

The subject of the next assay is Dd2. An outline of the steps: as §1
In a further assay the test system is ECU. An outline of the steps:
as §1

A further assay deals with GB4. A digest of the protocol:
as §1

The test system of the next assay is P93_24. An outline of the steps:
as §1

For the next assay, the system named is SC27B. An outline of the steps: as §1
Potency is read from the fitted curve at half-maximal effect.

Turning to `CC(c1ncncc1F)[C@](O)(Cn1cncn1)c1ccc(F)cc1F` (stereo not given in full), the Potency result in the assay with ATS95, in the assay with C2A, in the assay with CP217, in the assay with CP237, in the assay on CP238 and in the assay on CP250 was “inactive” each time. The Potency entry in the assay on CP252, in the assay with CP256, with CP262, with CP265, with CP266 and in the assay with CP268 was “inactive” in each case. Further, the Potency result in the assay on CP269, in the assay on CP325, in the assay on CP329, in the assay with Dd2, with ECU and with GB4 was “inactive” in each case. For the same compound, the Potency result in the assay on P93_24 and with SC27B was “inactive” in each case.
In the case of `CC(O)C1CCC2C3CCC4CC(O)CCC4(C)C3CCC12C` (stereo not given), the Potency result in the assay with ATS95, with C2A, in the assay with CP217, in the assay with CP237, in the assay on CP238 and with CP250 was “inactive” in each case. The Potency result with CP252, with CP256, in the assay with CP262, with CP265, in the assay on CP266 and in the assay with CP268 was “inactive” throughout. Moreover, the Potency result with CP269, with CP325, in the assay with CP329, in the assay on Dd2, in the assay with ECU and in the assay on GB4 was “inactive” throughout. The Potency result in the assay with P93_24 and in the assay on SC27B was “inactive” each time.
Take `O=c1[nH]c(=O)n(C2C[C@H](O)[C@@H](CO)O2)cc1C(F)(F)F` (stereo not given in full): the Potency result with ATS95, in the assay with C2A, with CP217, in the assay on CP237, with CP238 and in the assay with CP250 was “inactive” throughout. Also, the Potency result with CP252, with CP256, with CP262, in the assay on CP265, with CP266 and in the assay with CP268 was “inactive” throughout. Moreover, the Potency entry with CP269, with CP325, with CP329, with Dd2, in the assay on ECU and in the assay on GB4 was “inactive” in each case. Moreover, the Potency result in the assay with P93_24 and in the assay with SC27B was “inactive” each time.
As for `CC(C)(C)C(=O)OCC(=O)C1CCC2C3CCC4=CC(=O)CCC4(C)C3CCC12C` (stereo not given), the Potency entry in the assay with ATS95, in the assay with C2A, in the assay on CP217, with CP237, with CP238 and in the assay on CP250 was “inactive” each time. Moreover, the Potency result in the assay on CP252, in the assay on CP256, in the assay with CP262, in the assay with CP265, in the assay on CP266 and with CP268 was “inactive” in each case. In addition, the Potency result in the assay with CP269, in the assay on CP325, with CP329, in the assay on Dd2, in the assay with ECU and in the assay on GB4 was “inactive” throughout. For the same compound, the Potency result in the assay on P93_24 and in the assay on SC27B was “inactive” each time.
For `CC[C@@H](C)C(N)C(=O)O` (stereo not given in full), the Potency result in the assay with ATS95, in the assay on C2A, in the assay with CP217, with CP237, in the assay with CP238 and in the assay with CP250 was “inactive” in each case. In addition, the Potency entry in the assay with CP252, in the assay with CP256, with CP262, in the assay on CP265, in the assay on CP266 and with CP268 was “inactive” each time. For the same compound, the Potency entry in the assay with CP269, with CP325, in the assay on CP329, in the assay on Dd2, in the assay on ECU and with GB4 was “inactive” throughout. For the same compound, the Potency entry in the assay on P93_24 and in the assay on SC27B was “inactive” each time.
Turning to `O=c1ccn(C2OC(COP(=O)(O)OC3C(CO)OC(n4ccc(=O)[nH]c4=O)C3O)C(O)C2O)c(=O)[nH]1` (stereo not given), the Potency result in the assay with ATS95, with C2A, in the assay on CP217, in the assay with CP237, in the assay on CP238 and in the assay with CP250 was “inactive” in each case. Moreover, the Potency entry in the assay with CP252, in the assay on CP256, in the assay on CP262, in the assay with CP265, in the assay with CP266 and with CP268 was “inactive” each time. Moreover, the Potency entry with CP269, in the assay on CP325, in the assay with CP329, in the assay on Dd2, in the assay with ECU and in the assay with GB4 was “inactive” throughout. Further, the Potency result in the assay with P93_24 and with SC27B was “inactive” throughout.
Take `CC[C@@H]1/C=C(\C)C[C@H](C)C[C@H](OC)[C@H]2O[C@@](O)(C(=O)C(=O)N3CCCC[C@H]3C(=O)O[C@H](/C(C)=C/[C@@H]3CC[C@H](Cl)[C@H](OC)C3)[C@H](C)[C@@H](O)CC1=O)[C@H](C)C[C@@H]2OC`: the Potency result in the assay with ATS95, in the assay on C2A, in the assay with CP217, in the assay on CP237, in the assay with CP238 and with CP250 was “inactive” throughout. For the same compound, the Potency result with CP252, with CP256, in the assay on CP262, with CP265, with CP266 and with CP268 was “inactive” throughout. Further, the Potency result with CP269, in the assay with CP325, in the assay on CP329, with Dd2, in the assay with ECU and in the assay with GB4 was “inactive” throughout. The Potency entry in the assay on P93_24 and with SC27B was “inactive” in each case.
As for `Cc1ccc(Nc2ncccc2C(=O)O)cc1C`, the Potency result with ATS95, in the assay on C2A, with CP217, in the assay on CP237, in the assay with CP238 and in the assay with CP250 was “inactive” in each case. The Potency entry in the assay on CP252, with CP256, in the assay with CP262, with CP265, in the assay on CP266 and in the assay with CP268 was “inactive” in each case. The Potency entry in the assay on CP269, in the assay on CP325, in the assay on CP329, in the assay on Dd2, in the assay on ECU and with GB4 was “inactive” in each case. For the same compound, the Potency result with P93_24 and in the assay with SC27B was “inactive” throughout.
As to `CC(C)C[C@@H](NC(=O)[C@@H](Cc1ccccc1)NC(=O)c1cnccn1)B(O)O`, the Potency with ATS95 was 112 nM (active); with C2A, 112 nM (active); with CP217 it was 112 nM (active); in the assay on CP237, 89.1 nM (active); in the assay on CP238, 89.1 nM (active); in the assay with CP250, 126 nM (active). Further, the Potency was 89.1 nM (active) in the assay on CP252; 141 nM (active) in the assay on CP256; 120 nM (active) in the assay on CP262; 141 nM (active) in the assay with CP265; 379 nM (active) in the assay on CP266; 135 nM (active) in the assay with CP268. For the same compound, the Potency was 151 nM (active) with CP269; 151 nM (active) in the assay with CP325; 120 nM (active) in the assay on CP329; 112 nM (active) with Dd2; 126 nM (active) with ECU; 120 nM (active) in the assay with GB4. For the same compound, the figures for the Potency in the assay on P93_24 and in the assay with SC27B were 158 nM (active) and 141 nM (active), respectively.
Regarding `C=CCn1c(=O)n(C2OC(CO)C(O)C2O)c2nc(N)[nH]c(=O)c21` (stereo not given), the Potency result with ATS95, in the assay with C2A, in the assay with CP217, in the assay with CP237, in the assay on CP238 and in the assay with CP250 was “inactive” throughout. The Potency result in the assay on CP252, in the assay on CP256, in the assay on CP262, with CP265, in the assay on CP266 and with CP268 was “inactive” each time. Also, the Potency entry in the assay on CP269, with CP325, in the assay on CP329, in the assay with Dd2, with ECU and in the assay with GB4 was “inactive” in each case. For the same compound, the Potency entry in the assay on P93_24 and with SC27B was “inactive” throughout.
As to `NC(C(=O)O)c1ccc(O)cc1` (stereo not given), the Potency result in the assay on ATS95, with C2A, in the assay on CP217, in the assay with CP237, in the assay on CP238 and in the assay with CP250 was “inactive” throughout. For the same compound, the Potency result in the assay on CP252, in the assay on CP256, with CP262, in the assay with CP265, in the assay on CP266 and in the assay with CP268 was “inactive” each time. The Potency result with CP269, in the assay on CP325, in the assay on CP329, in the assay on Dd2, in the assay on ECU and in the assay with GB4 was “inactive” each time. Moreover, the Potency entry in the assay with P93_24 and in the assay with SC27B was “inactive” throughout.
In the case of `CC(=O)NC1[C@H]([C@H](O)[C@H](O)CO)OC(C(=O)O)=C[C@H]1N=C(N)N` (stereo not given in full), the Potency result in the assay with ATS95, with C2A, in the assay with CP217, with CP237, in the assay on CP238 and in the assay with CP250 was “inactive” in each case. Further, the Potency result in the assay on CP252, with CP256, in the assay on CP262, in the assay with CP265, in the assay with CP266 and in the assay on CP268 was “inactive” in each case. The Potency result with CP269, in the assay on CP325, in the assay on CP329, with Dd2, in the assay with ECU and with GB4 was “inactive” each time. Moreover, the Potency entry with P93_24 and with SC27B was “inactive” throughout.
